Screens from PubChem.
Shown are actives, neighbours in structure and some others; about 4.1% of the full set was active somewhere.
DAX1 inh-1: NR0B1 (DAX1) inhibition. HEK293 Gal4-DAX1 luciferase reporter, luminescence. 0.99% of 340,000 active. P51843. inhibition, % at 6.75 µM;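 active = inhibition above the mean over all tested compounds plus 3 SD, cut at about 4.2% in these data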;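 note: 0% = DAX1-transfected cells with DMSO and 100% = empty-vector control cells with DMSO; inhibition shows as a rise in luminescence from relieved DAX1 repression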
Target sequence (P51843 207-470 limits assumed): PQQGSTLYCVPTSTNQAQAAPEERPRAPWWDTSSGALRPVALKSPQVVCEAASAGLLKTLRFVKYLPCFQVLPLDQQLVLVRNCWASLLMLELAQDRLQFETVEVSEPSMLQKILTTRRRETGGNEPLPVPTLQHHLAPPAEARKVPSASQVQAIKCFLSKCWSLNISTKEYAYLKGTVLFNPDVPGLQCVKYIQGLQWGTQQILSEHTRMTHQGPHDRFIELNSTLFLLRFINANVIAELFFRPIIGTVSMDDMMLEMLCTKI
ssDAF12 agonist: activators of S. stercoralis DAF-12 nuclear receptor; activation, % at 6.8 µM; AID 652126; HEK293 ssDAF-12/GRIP1 lit1-tk-luc reporter, luminescence; % of 3 µM dafachronic acid response; 1% of 370,000 active;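 active = activation above the mean over all tested compounds plus 3 SD, cut at about 0.9% in these data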;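 note: 0% = DMSO-only wells and 100% = 3 µM delta7-dafachronic acid wells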
hgDAF12 agonist: activates the H. glycines DAF-12 receptor ligand-binding domain. HEK293 GAL4-hgDAF12 UAS-luciferase reporter, agonist luminescence; normalized to butyrate control. activation, % at 6.8 µM. 1.8% of 370,000 active. AID 687014;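 active = activation above a cutoff set at the mean of all screened compounds plus 3 SD, cut at about 10% in these data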;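 note: 0% = DMSO wells and 100% = sodium butyrate wells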
hcDAF-12 act: activates DAF-12 receptor from parasite H. contortus; HEK293 hcDAF-12 lit1-tk-luc reporter, luminescence; 0% DMSO, 100% Δ7-dafachronic acid; activation, % at 6.8 µM; 1.4% of 370,000 active;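 active = activation above the mean of all tested compounds plus 3 SD, cut at about 5.5% in these data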;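 note: 100% = response to 3 µM Δ7-dafachronic acid high control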
DAX1 inh-2: blocks DAX1 repression of SF-1 activated StAR promoter. HEK293T StAR-luciferase reporter, SF-1/DAX-1 repression relief. inhibition, % at 6.8 µM. 1.1% of 370,000 active. AID 652010;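 active = inhibition above the mean over all tested compounds plus 3 SD, cut at about 3.6% in these data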;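 note: 0% = DAX-1 cells with DMSO and 100% = cells lacking DAX-1 with DMSO; higher inhibition means more luminescence from relief of DAX-1 repression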
DAX1 conf: NR0B1 (human) inhibition, confirmation; shares compounds with DAX1 inh-2; HEK293T StAR-promoter luciferase reporter, SF-1/DAX-1 repression; inhibition, % at 6.8 µM; 87% of 2,400 active; AID 652134;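 active = inhibition above the average of every tested compound plus 3 SD, cut at about 3.8% in these data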;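 note: 0% = DAX-1 cells with DMSO and 100% = no DAX-1 control cells with DMSO; active compounds raise luminescence by relieving repression of the StAR reporter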
SF1 mutant ctr: counter-screen for DAX1 inhibitors: nonselective inhibitors with SF-1 AF2 mutant. inhibition, % at 6.8 µM. AID 652136. 78% of 2,400 active. shares compounds with DAX1 inh-2. HEK293 StAR-luciferase, luminescence;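 active = inhibition above the mean of all tested compounds plus 3 SD, cut at about 3% in these data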;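 note: 0% = DAX-1 transfected cells with DMSO and 100% = cells without DAX-1 with DMSO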
* marks the source's active call; other numbers are inactive results.

For CCc1ccc(OCC(=O)NC2CCCCC2)c(Br)c1 the results were DAX1 inh-1 1.2, ssDAF12 agonist -0.1, hgDAF12 agonist 8.9, hcDAF-12 act 4.5, DAX1 inh-2 6.9*, DAX1 conf 6.9* and SF1 mutant ctr 4.4*.
For O=C(Nc1nc(-c2ccc3c(c2)OCCO3)cs1)C1CCCC1 the results were DAX1 inh-1 5.8*, ssDAF12 agonist -0.6, hgDAF12 agonist 8.2, hcDAF-12 act 4.9, DAX1 inh-2 4.7*, DAX1 conf 11.5* and SF1 mutant ctr 3.9*.
`CN(C)S(=O)(=O)c1cccc(C(=O)N/N=C\c2ccccc2[N+](=O)[O-])c1` gave ssDAF12 agonist 0.6, hgDAF12 agonist 11.4*, hcDAF-12 act 3.5, DAX1 inh-2 6.9*, DAX1 conf 11.6* and SF1 mutant ctr 9.7*.
O=c1c2ccccc2nnn1CSc1nnnn1-c1ccc(O)cc1 was read as DAX1 inh-1 -0.1, ssDAF12 agonist -1.8, hgDAF12 agonist -1.5, hcDAF-12 act 4.2 and DAX1 inh-2 -0.2.
For NC(=O)c1sc2nc(-c3ccccc3)ccc2c1N the results were DAX1 inh-1 2.9, ssDAF12 agonist -0.7, hgDAF12 agonist 9.5, hcDAF-12 act 1.6 and DAX1 inh-2 1.4.
For COc1ccc(NC(=O)c2cn(-c3ccccc3)nc2-c2cc3ccccc3o2)cc1 the results were DAX1 inh-1 -0.8, ssDAF12 agonist -1.5, hgDAF12 agonist -0.2, hcDAF-12 act -0.3 and DAX1 inh-2 -0.5.
Screening CC(C)CCn1c(=O)c2sccc2n2c(CCCC(=O)N3CCC(N4CCCCC4)CC3)nnc12 returned DAX1 inh-1 0.6, ssDAF12 agonist -0.6, hgDAF12 agonist -0.2, hcDAF-12 act 1.7, DAX1 inh-2 4.7*, DAX1 conf 4.6* and SF1 mutant ctr 4.1*.
`O=C1NC(Cc2ccccc2)c2nc3ccccc3c(=O)n2-c2cc3ccccc3cc21` (centres undefined) gave DAX1 inh-1 -0.4, ssDAF12 agonist -0.6, hgDAF12 agonist -3.2, hcDAF-12 act -1.8 and DAX1 inh-2 -7.6.
`Cc1cccc(C)c1-n1nnnc1C(c1ccccc1OC(F)(F)F)N1CCN(C/C=C/c2ccccc2)CC1` (centres undefined) gave ssDAF12 agonist -0.8, hgDAF12 agonist 5.7, hcDAF-12 act -0.8, DAX1 inh-2 4.7*, DAX1 conf -3.5 and SF1 mutant ctr -1.1.
`Cc1ccnc(NC(=O)c2ccc(S(=O)(=O)N3CCCCCC3)cc2)c1` gave DAX1 inh-1 0.6, ssDAF12 agonist -0.4, hgDAF12 agonist 7.0, hcDAF-12 act 2.6, DAX1 inh-2 9.2*, DAX1 conf 10.1* and SF1 mutant ctr 5.1*.
Screening COc1ccc(/C=C/C(=O)Nc2cc(C)on2)cc1 returned DAX1 inh-1 0.4, ssDAF12 agonist -0.9, hgDAF12 agonist 8.5, hcDAF-12 act 2.1 and DAX1 inh-2 2.2.
For N#Cc1c(NC(=O)c2ccco2)sc2c1CCC2 the results were DAX1 inh-1 -0.2, ssDAF12 agonist -0.7, hgDAF12 agonist 10.8*, hcDAF-12 act 2.6, DAX1 inh-2 9.4*, DAX1 conf 9.1* and SF1 mutant ctr 3.7*.
`Cn1cnc2cc(NC(=O)c3cccs3)ccc21` gave DAX1 inh-1 5.7*, ssDAF12 agonist -1.3, hgDAF12 agonist 6.9, hcDAF-12 act 3.9, DAX1 inh-2 4.6*, DAX1 conf 3.8* and SF1 mutant ctr 3.7*.
C[C@H]1[C@@H](NCc2cccs2)CC[C@@]23CCCN2C(=O)CCC[C@@H]13 was read as ssDAF12 agonist -2.1, hgDAF12 agonist 3.4 and hcDAF-12 act 3.0.
